D2 antag: D2 dopamine receptor (human) antagonism. P14416. HEK293 TREx D2 cells, calcium flux, dopamine EC80. inhibition, % at 10 µM. hit rate 2% among 340,000. AID 485344; in the data active means inhibition above about 30%; inactive means below that, where a call was filed; further: 0% is about no effect
Target sequence (P14416 whole entry, looked up): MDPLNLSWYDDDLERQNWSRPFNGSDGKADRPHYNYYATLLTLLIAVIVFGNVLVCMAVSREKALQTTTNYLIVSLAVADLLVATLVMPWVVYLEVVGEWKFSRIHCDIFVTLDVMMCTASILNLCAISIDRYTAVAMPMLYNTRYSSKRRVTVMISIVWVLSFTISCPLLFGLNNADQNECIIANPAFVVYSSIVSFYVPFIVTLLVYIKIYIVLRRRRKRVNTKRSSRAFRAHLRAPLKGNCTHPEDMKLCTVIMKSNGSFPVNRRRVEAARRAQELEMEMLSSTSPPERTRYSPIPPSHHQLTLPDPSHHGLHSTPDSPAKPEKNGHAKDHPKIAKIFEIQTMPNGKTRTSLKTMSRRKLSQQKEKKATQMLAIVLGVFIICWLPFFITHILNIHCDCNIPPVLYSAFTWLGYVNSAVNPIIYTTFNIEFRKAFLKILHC
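Cells plated overnight at 30 C with tetracycline; no-wash calcium dye, 30–90 min RT; 10 s baseline; compound pinned; 180 s read; EC80 dopamine added; another 180 s read.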
D2 PAM-1: positively modulates the human D2 dopamine receptor allosterically; HEK293 T-REx D2, calcium flux, EC20 dopamine potentiation; AID 485347; hit rate 0.34% among 340,000; P14416; potentiation, % at 10 µM;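 active means potentiation over 3 SD above the plate norm, cut at about 30% in these data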; further: 0% is about no effect
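Tetracycline-induced HEK293 T-REx cells force-coupled to calcium signalling expressed D2; compounds were pin-added after a 10 s baseline, read kinetically 180 s, then an EC20 dopamine challenge followed with a further 180 s calcium read.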
D2 PAM-2: human D2 receptor positive allosteric modulation; P14416; DiscoveRx D2 beta-arrestin cells, luminescence, 90 min; 100% = 57 uM dopamine signal; potentiation, % (test concentration not listed); hit rate 0.23% among 360,000; AID 624464; in the data active means potentiation above about 50%; inconclusive means mostly about 30% to 49%
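PathHunter D2 cells, attached overnight at 37 deg C, received compound in DMSO plus dopamine at EC20 (50 nM final) for 90 min at 37 deg C. Beta-arrestin recruitment was read as luminescence after 1 h with detection reagent at ambient temperature.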
D2 ag-1: D2 dopamine receptor (human) agonism; P14416; HEK293 T-REx D2 cells, calcium flux agonist mode; activation, % at 2 µM; hit rate 0.53% among 340,000;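 active means activation over 3 SD above normal in the single-dose calcium agonist read, cut at about 30% in these data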; further: 0% is about no effect
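Agonism scored from kinetic calcium signal (1 read/sec, 180 s) following compound pin transfer, after a 10 s baseline. Cells: HEK293 Trex line expressing inducible D2 receptor coupled to calcium, dye-loaded after overnight culture at 30 C.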
D2 ag-2: human D2 receptor agonism in beta-arrestin assay. hit rate 0.084% among 360,000. AID 624465. activation, % (concentration not given with the values). P14416. DiscoveRx PathHunter D2 beta-arrestin, luminescence, 90 min; 100% = 57 uM dopamine signal; in the data active means activation above about 40%; inconclusive means between about 15% and that limit
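Agonist mode: compounds alone added to overnight-plated D2 PathHunter cells for 90 min at 37 C, with 57 uM final dopamine (EC100) defining full response. Beta-arrestin recruitment detected by chemiluminescent reagent, read after 1 h at ambient temperature.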
Numbers without * were called inactive; ? = inconclusive; · = not tested or not shown; ! = a repeat was not active. The list is not random: actives were taken first. Their share in the collection is about 2.4%.

SMILES | D2 antag | D2 PAM-1 | D2 PAM-2 | D2 ag-1 | D2 ag-2
COc1ccc(S(=O)(=O)Nc2c(O)ccc3ccccc23)cc1OC | · | · | 106.9* | · | ?
CC(C)c1cnc2c(c1SCC(=O)c1ccccc1)c(=O)n(C)c(=O)n2C | · | 10.8 | · | -0.6 | ·
N#CC1(NC(=O)COC(=O)c2ncc(Cl)c(Cl)c2Cl)CCCCC1 | -3.9 | 6.6 | 26.1 | 0.8 | -0.2
Cc1ccc(-c2noc(CN(C(=O)c3ccc(C(C)(C)C)cc3)C(C)C)n2)cc1 | · | -1.6 | · | · | ·
COc1ccc(C2NC(=O)N(C)C3=C2C(=O)N(c2cccc(C(=O)O)c2)C3)cc1 (stereo unspecified) | · | 3.3 | · | 0.0 | ·
O=C(C[n+]1ccccc1)N/N=C/c1ccccc1F | -5.6 | -2.5 | -7.4 | 0.5 | -9.1
CC(C)Cn1cnc2c1c(=O)n(CC(=O)NC(=O)NC(C)(C)C)c(=O)n2Cc1ccccc1 | 13.5 | 31.1* | 2.1 | 0.1 | -3.1
O=C(Nc1cccc(F)c1)NC1CCN(Cc2ccccc2)CC1 | 88.6* | -29.4 | -17.7 | 0.4 | -2.6
CCOc1ccc(C(=O)CN2C(=O)NC3(CCCCCC3)C2=O)cc1 | -1.8 | 4.7 | 0.6 | 0.4 | -4.9
COc1ccccc1-c1cc(C(=O)NCc2cccs2)no1 | 75.5* | -23.8 | -31.3 | 1.0 | -1.6
C=CCN1C2CCCC1CC(NC(=S)Nc1ccc(Cl)cc1)C2 (stereo unspecified) | · | · | -16.9 | · | -0.3
COc1ccc(NC2c3ccccc3C(=O)N2c2ccccn2)cc1 (stereo unspecified) | 41.1* | -4.3 | 2.4 | -1.3 | -2.2
CCc1ccc(CNc2nc3nc(C)c(Cc4ccccc4)c(=O)n3[nH]2)cc1 | · | -9.0 | · | 1.4 | ·
CN(c1ccc(C(=O)NCc2ccccn2)cc1)S(=O)(=O)c1ccc(Cl)cc1 | -3.0 | 2.3 | -9.5 | -0.1 | -1.9
O=C1N(CN2CCC3(CC2)OCCO3)c2ccccc2C12OCCCO2 | 3.7 | 5.5 | -10.0 | 0.1 | -3.1
Cc1ccc(OCc2nc(-c3ccc(C(=O)NCCc4ccc(S(N)(=O)=O)cc4)cc3)oc2C)cc1 | · | 0.5 | · | -0.4 | ·
Cn1c(CCN2CCCC2)nc2cc(NS(=O)(=O)c3ccc(F)cc3)ccc21 | · | · | -41.6 | · | -1.1
COc1ccc(CCNC(=O)c2n[nH]c3ccccc23)cc1 | 41.8* | -10.2 | 1.3 | 4.3 | 1.9
COc1ccc(S(=O)(=O)Nc2ccc3c(c2)CCCN3S(=O)(=O)c2ccc(C)cc2)cc1F | · | · | · | -0.4 | ·
CCC(=O)Oc1ccc2c(=O)c(-c3ccc4ccccc4n3)c(CC)oc2c1C | -8.0 | -1.7 | 1.6 | -0.7 | 0.2
CCOC(=O)c1c(NC(=O)CC(C)C)sc(C(C)=O)c1C | 6.6 | 36.8* | 7.3 | 1.1 | -2.4
Cc1ccc(CC2C(=O)N(CC(=O)O)C(=O)C2C)cc1 (stereo unspecified) | 30.9* | -8.4 | -4.9 | -0.3 | -1.6
CCOc1ccccc1CNC(=O)C(CC)n1nc(C)c2c(C)n(-c3ccccc3)nc2c1=O (stereo unspecified) | · | 3.0 | · | -0.9 | ·
COc1ccc(NC(=O)/C(C#N)=C\c2ccc(N3CCOCC3)o2)cc1 | 13.3 | -9.3 | -11.8 | 42.5* | -3.9
Cc1cccc(CN2CCN(c3nc4nonc4nc3NC3CC3)CC2)c1 | -5.5 | 5.5 | -1.8 | 0.0 | -4.7
SMILES | D2 antag | D2 PAM-1 | D2 PAM-2 | D2 ag-1 | D2 ag-2
N#CCC1c2ccccc2CCN1C(=O)Nc1ccc(C(F)(F)F)cc1 (stereo unspecified) | 64.6* | -24.6 | -16.3 | 0.0 | 0.2
O=C(c1ccccc1)N1CCCCC(Cl)C1=O (stereo unspecified) | 31.1* | -1.7 | -8.6 | 1.6 | -1.5
Oc1ccc(C(=S)N2CCCCCC2)cc1 | 37.0* | -3.4 | 0.7 | -0.1 | -0.1
Cc1cccc(/C=C2/Sc3ccc(C(=O)N4CCOCC4)cc3NC2=O)c1 | -29.4 | 1.9 | -3.0 | 0.3 | -4.4
COc1ccc(-n2c(=O)c3c(c4cc(OC)ccc4n3C)n(Cc3cc(C)ccc3C)c2=O)cc1 | · | 4.4 | · | 0.8 | ·
N#C/C(=C\c1coc2ccc(O)cc2c1=O)C(=O)Nc1nc2ccccc2s1 | -7.8 | -0.6 | 0.2 | 59.1* | 8.4
Cn1cc(S(=O)(=O)N2CCN(c3ccccc3F)CC2)c(=O)n(C)c1=O | 31.6* | 0.5 | -8.9 | -0.1 | -3.5
Cc1ccc(S(=O)(=O)NCCSc2nncn2C)cc1 | -16.2 | 35.1* | -3.7 | 0.2 | 0.9
COc1ccc(/C=N/NC(=O)C(=O)NCc2cccnc2)cc1OC | 32.7* | 2.8 | 4.6 | 0.2 | -1.2
Cc1ccc(N2CC(C(=O)Nc3ccc4c(c3)OCO4)CC2=O)cc1C (stereo unspecified) | 0.5 | 31.4* | -4.6 | -1.7 | -1.9
Cc1nc2c(c(C)nn2C(C)(C)C)c(C)c1CCC(=O)Nc1ccc(F)cc1 | · | -3.0 | · | 1.6 | ·
CC(CNC(=O)Cc1ccc(NC(=O)N2CCSc3ncccc32)cc1)c1ccccc1 (stereo unspecified) | · | -1.8 | · | 0.1 | ·
COc1ccc(C(=O)Nc2c(O)ccc3ccccc23)cc1OC | · | · | 17.1 | · | -0.1
CCC(C)c1ccccc1OCCCNC1CCCC1 (stereo unspecified) | 77.7* | -26.4 | -8.2 | 1.5 | -7.5
O=C(NCCc1ccc(O)c(O)c1)C1COc2ccccc2O1 (stereo unspecified) | -5.2 | 12.3 | 1.0 | 1.5 | 41.3*
Cn1c2c(c(=O)n(C)c1=O)C1(C(=O)Nc3ccccc31)C(C#N)=C(N)O2 (stereo unspecified) | · | · | 53.6* | · | 10.2
COc1ccc(-c2cc3ccc(O)c(CN4CCCC4)c3oc2=O)cc1 | · | -8.9 | · | 14.0 | ·
CN1C(=O)c2ccccc2Sc2ccc(NC(=O)c3ccccc3F)cc21 | · | 0.5 | · | -0.6 | ·
COc1cccc(NC(=O)c2c(N3CCCC3=O)c3cc(C)ccc3n2C)c1 | · | -2.0 | · | -0.9 | ·
Cc1[nH]c2ccccc2c1CCNS(=O)(=O)c1ccc(S(N)(=O)=O)cc1 | 54.8* | -15.8 | -6.3 | 6.3 | -4.1
CN(C)S(=O)(=O)c1ccc(C(=O)OCCc2ccccc2)cc1 | 3.1 | 36.9* | 0.4 | 0.7 | -1.6
COc1ccc(CCNC(=O)c2cc(-c3ccc(C)c(C)c3)nc3ccccc23)cc1OC | · | 18.9 | · | 0.2 | ·
O=c1c(/C=C(\O)c2ccc(F)cc2)nc2ccccc2n1-c1ccccc1 | 4.2 | -9.9 | -16.3 | 44.0* | -7.2
NC(=O)c1c(NC(=O)C2COc3ccccc3O2)sc2c1CCN(Cc1ccccc1)C2 (stereo unspecified) | -1.6 | -3.3 | -22.8 | 41.7* | -15.2
O=C(NC1CCN(Cc2ccccc2)CC1)c1cncc(Br)c1 | 84.6* | -37.1 | -28.9 | -0.3 | -2.0
CC(=O)C1=C(O)C(=O)N(c2ccc(Br)cn2)C1c1ccccc1[N+](=O)[O-] (stereo unspecified) | 31.2* | 0.8 | -6.3 | 0.8 | -2.9
CCC(C)Sc1nc2c(c(=O)[nH]c(=O)n2C)n1CCc1ccccc1 (stereo unspecified) | -27.9 | 17.3 | -10.8 | 0.8 | 1.9
CCc1sc(C(=O)Nc2cc(Cl)ccc2N2CCCCC2)cc1C | 6.5 | -1.1 | -2.5 | -1.2 | -1.4
